Data taken from PubChem BioAssay (EPA / NIEHS).
Results filed as inconclusive are left out. Active and inactive are the calls of the source. Rule for the calls: active = hit-call score of the fitted dose curve at least 0.9, where 1 is the maximum; inconclusive = response in the unintended direction; inactive = score below 0.9.

system: not listed separately; experiment: TOX21_p53_BLA_p5_viability: Viability Assessment in the Tox21 HCT-116 p53 Agonism Beta-lactamase Assay, Phase 5 (AID 2283600)
Outline: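 Cells were plated at 4000/well, rested 5 h at 37C, then given compounds in DMSO (217-fold dilution) for 16 h at 37C, 5% CO2. Following the CCF4-AM beta-lactamase read, CellTiter-Glo was added and luminescence was read after 30 min at room temperature.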

**Q.** With `CC1(C)S[C@@H]2[C@H](NC(=O)Cc3ccccc3)C(=O)N2[C@H]1C(=O)O` as the compound, how does the outcome read?
**A.** Its outcome is “inactive”.

**Q.** With `COC(=O)Nc1nc2ccc(C(=O)c3cccs3)cc2[nH]1` as the compound, how does the outcome read?
**A.** The outcome was “inactive”.

**Q.** With `C[C@@H](N)C(=O)O` as the compound, how does the outcome read?
**A.** The outcome was “inactive”.

**Q.** For `NS(=O)(=O)c1cc2c(cc1Cl)NC(Cc1ccccc1)NS2(=O)=O` (stereo unspecified), which outcome is on record?
**A.** The outcome was “inactive”.

**Q.** Which outcome does the source give for `CC(CN(C)C)CN1c2ccccc2CCc2ccccc21` (stereo unspecified) here?
**A.** The outcome was “inactive”.

**Q.** For `COC(=O)c1cccc(Cl)c1`, which outcome is on record?
**A.** Its outcome is “inactive”.

**Q.** With `N=C(N)c1ccccc1` as the compound, how does the outcome read?
**A.** The outcome was “inactive”.

**Q.** For `[O]=[Bi][O][Bi]=[O]`, which outcome is on record?
**A.** The outcome was “inactive”.

**Q.** With `OCC(O)COc1ccc(Cl)cc1` (stereo unspecified) as the compound, how does the outcome read?
**A.** The outcome was “inactive”.

**Q.** With `O=C(CO)[C@@H](O)[C@H](O)[C@@H](O)CO` as the compound, how does the outcome read?
**A.** Its outcome is “inactive”.

target: Cellular tumor antigen p53 (Homo sapiens) (UniProt P04637); experiment: TOX21_p53_BLA_p4_ratio: Tox21 HCT-116 p53 Agonism Beta-lactamase Assay, Ratio, Phase 4 (AID 2283601)
Sequence (P04637 whole entry, looked up): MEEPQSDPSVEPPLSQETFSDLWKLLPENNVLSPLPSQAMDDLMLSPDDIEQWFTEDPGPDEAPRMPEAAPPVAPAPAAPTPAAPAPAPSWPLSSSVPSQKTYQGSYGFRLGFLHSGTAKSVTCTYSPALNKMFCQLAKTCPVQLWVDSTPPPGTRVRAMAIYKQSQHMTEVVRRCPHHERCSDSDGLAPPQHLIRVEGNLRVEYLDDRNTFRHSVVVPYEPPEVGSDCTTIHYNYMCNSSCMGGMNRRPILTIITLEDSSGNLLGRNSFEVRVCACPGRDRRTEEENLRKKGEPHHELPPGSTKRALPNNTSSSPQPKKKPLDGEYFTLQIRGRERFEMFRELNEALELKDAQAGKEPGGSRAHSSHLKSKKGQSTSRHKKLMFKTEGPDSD
Outline: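 HCT-116 p53 beta-lactamase reporter cells (4000/well) preincubated 5 h, then compound (217-fold dilution of DMSO stock) for 16 h at 37C. CCF4-AM substrate added 2 h at room temperature; 460/530 nm emission ratio fitted upward versus DMSO.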

**Q.** With `CN(C)CCN(Cc1ccc(Cl)cc1)c1ccccn1` as the compound, how does the outcome read?
**A.** Its outcome is “inactive”.

**Q.** For `C=CCc1ccccc1OCC(O)CNC(C)C` (stereo unspecified), which outcome is on record?
**A.** Its outcome is “inactive”.

**Q.** Which outcome does the source give for `CC1(C)S[C@@H]2[C@H](NC(=O)C(C(=O)Oc3ccc4c(c3)CCC4)c3ccccc3)C(=O)N2[C@H]1C(=O)O` (stereo partly specified) here?
**A.** The outcome was “inactive”.

**Q.** Which outcome does the source give for `CCCCCCCC/C=C\CCCCCCCC(N)=O` here?
**A.** The outcome was “inactive”.

**Q.** Which outcome does the source give for `CNCC(=O)N[C@@H](CCCN=C(N)N)C(=O)N[C@H](C(=O)N[C@@H](Cc1ccc(O)cc1)C(=O)N[C@H](C(=O)N[C@@H](Cc1cnc[nH]1)C(=O)N1CCC[C@H]1C(=O)N[C@@H](C)C(=O)O)C(C)C)C(C)C` here?
**A.** The outcome was “inactive”.

**Q.** Which outcome does the source give for `O=C(O)CCNC(=O)c1ccccc1` here?
**A.** Its outcome is “inactive”.

**Q.** With `CC1(C)S[C@@H]2[C@H](NC(=O)Cc3ccccc3)C(=O)N2[C@H]1C(=O)O` as the compound, how does the outcome read?
**A.** Its outcome is “inactive”.

**Q.** For `Cc1ccccc1OCC(O)CNCCOc1ccc(C(N)=O)cc1` (stereo unspecified), which outcome is on record?
**A.** Its outcome is “inactive”.

**Q.** Which outcome does the source give for `C=CC(=O)OCC1CCCO1` (stereo unspecified) here?
**A.** The outcome was “inactive”.

**Q.** Which outcome does the source give for `COC(=O)Nc1nc2ccc(C(=O)c3ccccc3)cc2[nH]1` here?
**A.** Its outcome is “inactive”.

**Q.** With `O=C1c2ccccc2C(=O)C1c1ccccc1` as the compound, how does the outcome read?
**A.** The outcome was “inactive”.

**Q.** Which outcome does the source give for `Nc1nc(N)nc(-c2cc(Cl)ccc2Cl)n1` here?
**A.** The outcome was “inactive”.

**Q.** With `CCOC(=O)c1ccc(I)cc1` as the compound, how does the outcome read?
**A.** The outcome was “inactive”.

**Q.** Which outcome does the source give for `NS(=O)(=O)c1cc2c(cc1Cl)NC(C(Cl)Cl)NS2(=O)=O` (stereo unspecified) here?
**A.** The outcome was “inactive”.

**Q.** With `COc1ccc2c(c1OC)C(=O)O[C@@H]2[C@H]1c2c(cc3c(c2OC)OCO3)CCN1C` as the compound, how does the outcome read?
**A.** The outcome was “inactive”.

**Q.** With `O=C(O)CC(=O)O` as the compound, how does the outcome read?
**A.** The outcome was “inactive”.

**Q.** With `O=C(c1ccccc1)C1(O)CCCCC1` as the compound, how does the outcome read?
**A.** The outcome was “inactive”.

**Q.** Which outcome does the source give for `C[C@@H](N)C(=O)O` here?
**A.** The outcome was “inactive”.

**Q.** For `O=C(CCNNC(=O)c1ccncc1)NCc1ccccc1`, which outcome is on record?
**A.** Its outcome is “inactive”.

**Q.** Which outcome does the source give for `NS(=O)(=O)c1cc2c(cc1Cl)NC(Cc1ccccc1)NS2(=O)=O` (stereo unspecified) here?
**A.** Its outcome is “inactive”.

**Q.** Which outcome does the source give for `Cc1ccc(Cl)c(N)c1Cl` here?
**A.** The outcome was “inactive”.

**Q.** Which outcome does the source give for `CC(CN(C)C)CN1c2ccccc2CCc2ccccc21` (stereo unspecified) here?
**A.** The outcome was “inactive”.

**Q.** For `COC(=O)c1cccc(Cl)c1`, which outcome is on record?
**A.** Its outcome is “inactive”.

**Q.** With `CN1CCN(c2c(F)cc3c(=O)c(C(=O)O)cn4c3c2SCC4)CC1` as the compound, how does the outcome read?
**A.** The outcome was “inactive”.

**Q.** With `COc1cc2nc(N3CCN(C(=O)c4ccco4)CC3)nc(N)c2cc1OC` as the compound, how does the outcome read?
**A.** The outcome was “inactive”.

**Q.** For `O=C(NCCCN1CCOCC1)c1ccc(Cl)cc1`, which outcome is on record?
**A.** Its outcome is “inactive”.

**Q.** Which outcome does the source give for `CC1=NN(c2ccc(C(=O)O)cc2)C(=O)C1` here?
**A.** The outcome was “inactive”.

**Q.** For `CN1C[C@H]2c3ccccc3Oc3ccc(Cl)cc3[C@@H]2C1`, which outcome is on record?
**A.** Its outcome is “inactive”.

**Q.** With `NC(=O)CC[C@@H]1NC(=O)[C@H](Cc2ccccc2)NC(=O)[C@H](Cc2ccc(O)cc2)NC(=O)[C@@H](N)CSSC[C@@H](C(=O)N2CCC[C@H]2C(=O)N[C@@H](CCCN=C(N)N)C(=O)NCC(N)=O)NC(=O)[C@H](CC(N)=O)NC1=O` as the compound, how does the outcome read?
**A.** The outcome was “inactive”.

**Q.** With `O=Cc1ccc(F)c(Br)c1` as the compound, how does the outcome read?
**A.** Its outcome is “inactive”.

**Q.** For `N=C(N)c1ccccc1`, which outcome is on record?
**A.** Its outcome is “inactive”.

**Q.** For `CC(CN(C)C)CN1c2ccccc2S(=O)(=O)c2ccccc21` (stereo unspecified), which outcome is on record?
**A.** Its outcome is “inactive”.

**Q.** Which outcome does the source give for `CCOC(=O)C1=C(C)NC(C)=C(C(=O)OC)C1c1cccc(Cl)c1Cl` (stereo unspecified) here?
**A.** Its outcome is “inactive”.

**Q.** For `OCC(O)COc1ccc(Cl)cc1` (stereo unspecified), which outcome is on record?
**A.** The outcome was “inactive”.

**Q.** For `CC(=O)CCC=C(C)CC/C=C(\C)CC/C=C(\C)CCC=C(C)C`, which outcome is on record?
**A.** Its outcome is “inactive”.

**Q.** With `NC(=O)N1c2ccccc2CC(=O)c2ccccc21` as the compound, how does the outcome read?
**A.** Its outcome is “inactive”.
